Shown are actives, neighbours in structure and some others; about 1.1% of the full set was active somewhere.
NSD2 inh: NSD2 (human) methyltransferase inhibition | 310,000 compounds, 0.54% hits | AID 743445 | inhibition, % at 12.5 µM | NSD2 peptide methylation, AlphaScreen, 120 min; in the data active = inhibition above about 50%
HDAC3 inhib: blocks human histone deacetylase 3; AID 2718; 320,000 compounds, 0.15% hits; recombinant HDAC3, fluorogenic peptide/trypsin coupled, fluorescence; O15379; inhibition, % at 8.3 µM; in the data active = inhibition above about 26%, passing the limit was not always enough
Casp6 inh: blocks human caspase-6 cleavage activity | P55212 | purified caspase-6, Z-VEID-R110 cleavage fluorescence | inhibition, % at 12.5 µM | 350,000 compounds, 0.53% hits;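 active = mean inhibition across replicates at least about 35%, with every replicate also reaching that limit, limit read from the data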;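 note: 0% = median of neutral control wells and 100% = no fluorescence left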
LANA DNA inh: blocks KSHV LANA C-terminal domain binding to DNA. inhibition, % at 9 µM. MBP-C-LANA/FAM-LBS DNA binding, fluorescence polarization. 340,000 compounds, 0.078% hits;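 active = highest replicate inhibition at or above 60% at 9 µM, even if other replicates fall short; inactive = all replicates below 60% inhibition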;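 note: 0% = neutral control wells and 100% = 4 µM acridine orange control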
N-glyco inh: blocks N-linked glycosylation in D54 reporter cells. D54 ERlucT glycosylation luciferase reporter, 24 h; percent of 100 nM tunicamycin response. 360,000 compounds, 0.23% hits. AID 588692. reporter increase, % at 12.5 µM;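 active = mean luciferase reporter signal, scaled so untreated is 0 and the glycosylation-blocking control 100, at or above a set limit in every replicate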;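 note: luciferase carries N-glycosylation sites so blocking glycosylation raises the light; 0% = median of neutral control wells and 100% = median of 100 nM tunicamycin wells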
Keap1 Nrf2 FP: inhibitors of human Keap1-Nrf2 protein-protein interaction; Keap1 Kelch-Nrf2 peptide fluorescence polarization, 1536-well; AID 504523; 340,000 compounds, 0.15% hits; inhibition, % at 9.4 µM; in the data active = inhibition above about 12%;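 note: human Keap1 Kelch domain with fluorescein labeled Nrf2 9mer peptide probe; 0% = neutral control wells and 100% = peptide positive control; higher means more block of Keap1 binding to Nrf2 peptide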
Target sequence (Q14145 whole entry, looked up, the tested form may be a part): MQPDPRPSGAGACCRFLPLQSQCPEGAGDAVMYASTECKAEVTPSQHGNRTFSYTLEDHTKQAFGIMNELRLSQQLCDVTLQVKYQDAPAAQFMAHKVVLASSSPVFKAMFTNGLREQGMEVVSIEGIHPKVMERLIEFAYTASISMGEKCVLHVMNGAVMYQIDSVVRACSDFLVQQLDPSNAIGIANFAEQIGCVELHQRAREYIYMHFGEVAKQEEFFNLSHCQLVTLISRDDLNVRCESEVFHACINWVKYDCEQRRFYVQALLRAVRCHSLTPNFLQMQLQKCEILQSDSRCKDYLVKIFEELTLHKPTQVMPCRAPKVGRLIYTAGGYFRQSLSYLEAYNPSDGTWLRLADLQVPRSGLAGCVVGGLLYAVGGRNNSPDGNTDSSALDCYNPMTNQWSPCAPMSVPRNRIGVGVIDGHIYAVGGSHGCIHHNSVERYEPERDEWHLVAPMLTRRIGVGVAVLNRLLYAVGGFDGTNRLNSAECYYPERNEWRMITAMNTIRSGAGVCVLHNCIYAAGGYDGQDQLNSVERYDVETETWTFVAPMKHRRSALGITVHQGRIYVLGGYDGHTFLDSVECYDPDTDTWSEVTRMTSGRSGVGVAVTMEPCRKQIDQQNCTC
The depositor's hits bear a star.

Results for CC(=O)N(C)C[C@@H]1Oc2cc(C#C[C@@H](C)O)ccc2S(=O)(=O)N([C@@H](C)CO)C[C@@H]1C ?
Casp6 inh: 12.4

How did COc1ccc(C(=O)OCC(=O)Nc2sccc2C(N)=O)cc1OC do in these assays?
NSD2 inh: -0.8; HDAC3 inhib: 1.5; Casp6 inh: 1.3; LANA DNA inh: 0.0; N-glyco inh: 1.0; Keap1 Nrf2 FP: -0.3

Results for CCN(C[C@@H]1N[C@@H](CO)[C@@H]1c1ccc(C2=CCCC2)cc1)C(=O)c1ccncc1 ?
Casp6 inh: -2.5

What do the screens show for `COCC(=O)N1CC[C@@H]2[C@H]1c1cc(-c3cccc(C#N)c3)ccc1N[C@@H]2CO`?
Casp6 inh: -3.9

What do the screens show for `COc1cccc(S(=O)(=O)N(C)C[C@@H]2Oc3ncc(-c4cccc(C(=O)N(C)C)c4)cc3C(=O)N([C@@H](C)CO)C[C@@H]2C)c1`?
Casp6 inh: -1.2

How did Cc1ccccc1CS(=O)(=O)c1nnc([C@H](CC(C)C)NC(=O)OC(C)(C)C)o1 do in these assays?
NSD2 inh: 3.8; HDAC3 inhib: 38.1*; Casp6 inh: 1.4; LANA DNA inh: 0.4; N-glyco inh: -18.6; Keap1 Nrf2 FP: -45.8

Results for COc1ccc(C=C2C(=O)OC(C)(C)OC2=O)cc1OC ?
NSD2 inh: -1.0; HDAC3 inhib: -1.5; Casp6 inh: -4.2; LANA DNA inh: -2.0; N-glyco inh: 0.7; Keap1 Nrf2 FP: -4.9

How did CCCCNc1c(-c2ccc(SC(C)CC)cc2)nc2cnccn12 (stereo unspecified) do in these assays?
HDAC3 inhib: 31.5*; LANA DNA inh: 6.4; N-glyco inh: -13.5; Keap1 Nrf2 FP: 0.0

How did CCOc1ccc(-c2n[nH]c(=S)n2Cc2ccccc2)cc1 do in these assays?
NSD2 inh: 0.4; HDAC3 inhib: -1.2; Casp6 inh: 37.2*; LANA DNA inh: -0.1; N-glyco inh: -1.0; Keap1 Nrf2 FP: -1.8

Results for COc1cc(C=C(c2nc3ccccc3s2)c2nc3ccccc3s2)ccc1O ?
NSD2 inh: 7.5; HDAC3 inhib: 0.5; Casp6 inh: -1.9; LANA DNA inh: -2.3; N-glyco inh: 5.3; Keap1 Nrf2 FP: 2.5

How did COc1ccc(/C=N/NC(=O)c2ccc(COc3ccccc3Cl)o2)c(OC)c1C do in these assays?
NSD2 inh: -4.8; HDAC3 inhib: 0.2; LANA DNA inh: 0.9; N-glyco inh: 43.3*; Keap1 Nrf2 FP: 4.7

What do the screens show for `O=C(O)/C(=C\c1cccc(O)c1)c1ccc(S(=O)(=O)N2CCCC2)s1`?
NSD2 inh: -1.5; HDAC3 inhib: -2.5; Casp6 inh: 57.9*; LANA DNA inh: 3.4; N-glyco inh: 2.7; Keap1 Nrf2 FP: -0.7

Results for CCc1ccccc1NC(=O)CCS(=O)(=O)c1ccc(Br)cc1 ?
NSD2 inh: -0.3; HDAC3 inhib: -7.5; Casp6 inh: 25.2; LANA DNA inh: 1.5; N-glyco inh: -0.1; Keap1 Nrf2 FP: 2.8

What do the screens show for `CCOC(=O)c1c(C)oc2c1c(CN1CCN(C(=O)OCC)CC1)c(O)c1ccccc12`?
NSD2 inh: 0.4; Casp6 inh: -0.2; LANA DNA inh: -0.2; N-glyco inh: 0.2; Keap1 Nrf2 FP: -1.1

Results for Cn1c(=O)c2c(ncn2CC(=O)OCC(=O)Nc2ccccc2)n(C)c1=O ?
NSD2 inh: -4.4; HDAC3 inhib: -5.5; Casp6 inh: -6.1; LANA DNA inh: -0.4; N-glyco inh: 3.1; Keap1 Nrf2 FP: -0.4

How did O=C(C[C@@H]1CC[C@@H]2[C@H](COC[C@H](O)CN2C(=O)c2ccccc2)O1)NCCCN1CCOCC1 do in these assays?
Casp6 inh: -3.1

How did C[C@@H]1CN([C@@H](C)CO)C(=O)Cc2cc(N(C)C)ccc2O[C@@H]1CN(C)Cc1ccccc1 do in these assays?
Casp6 inh: 35.0*

What do the screens show for `O=C(Nc1cc(F)ccc1F)N[C@H]1C=C[C@H](CC(=O)N2CCc3ccccc3C2)O[C@H]1CO`?
Casp6 inh: 0.5

How did O=C1NC2=C(C(=O)CCC2)C(c2ccc([N+](=O)[O-])cc2)N1 (stereo unspecified) do in these assays?
NSD2 inh: -0.7; HDAC3 inhib: -1.4; LANA DNA inh: 0.6; N-glyco inh: 2.5; Keap1 Nrf2 FP: -8.9

How did O=C(NCCCN1CCOCC1)c1cc(-c2ccccc2)on1 do in these assays?
NSD2 inh: -2.0; HDAC3 inhib: -2.8; Casp6 inh: 1.0; LANA DNA inh: 1.6; N-glyco inh: 29.5*; Keap1 Nrf2 FP: -2.4

What do the screens show for `CCOC(=O)C1(N(CC)CC)Sc2cc(C)ccc2NC1=O` (stereo unspecified)?
HDAC3 inhib: 14.3; LANA DNA inh: 0.7; N-glyco inh: 11.4; Keap1 Nrf2 FP: -3.6

What do the screens show for `CC(=O)NC1=C(NC2CCS(=O)(=O)C2)C(=O)c2ccccc2C1=O` (stereo unspecified)?
NSD2 inh: 69.2*; HDAC3 inhib: 7.5; LANA DNA inh: -1.0; N-glyco inh: 8.7; Keap1 Nrf2 FP: 2.0

Results for CC[C@]12c3[nH]c4cc(CCC(=O)N(C)C)ccc4c3CCN1C(=O)[C@@H](CC(=O)NC/C=C(\C)CCC=C(C)C)C[C@@H]2C(=O)N1CCN(C(=O)c2ccco2)CC1 ?
LANA DNA inh: -2.1; N-glyco inh: 31.0*; Keap1 Nrf2 FP: -8.4

How did O=C1c2ccccc2C(=O)C1(CO)c1ccccc1 do in these assays?
NSD2 inh: 2.9; HDAC3 inhib: 2.9; Casp6 inh: 38.4*; LANA DNA inh: 0.9; N-glyco inh: -1.2; Keap1 Nrf2 FP: 0.0

How did COc1ccccc1C(=O)n1nc(-c2cccnc2)nc1NCc1ccccc1 do in these assays?
NSD2 inh: -1.3; Casp6 inh: 4.3; LANA DNA inh: -0.8; N-glyco inh: 0.9; Keap1 Nrf2 FP: -1.2

How did C/C=C/c1ccc([C@@H]2[C@H](CO)N(Cc3cncnc3)C23CN(C(C)=O)C3)cc1 do in these assays?
Casp6 inh: -2.6

Results for CCOc1ccc(NC(=O)CC2SC(=O)N(c3ccccc3)C2=O)cc1 (stereo unspecified) ?
NSD2 inh: 1.0; HDAC3 inhib: 39.7*; Casp6 inh: 2.5; LANA DNA inh: -0.2; N-glyco inh: 0.7; Keap1 Nrf2 FP: -3.8

How did Cc1ccc(-c2n[nH]c(=S)n2Cc2ccccc2)cc1 do in these assays?
NSD2 inh: 32.4; HDAC3 inhib: 3.5; LANA DNA inh: -0.4; N-glyco inh: -5.1; Keap1 Nrf2 FP: 3.0

How did COc1ccc(OC)c(Nc2nnc(C)c(=O)[nH]2)c1 do in these assays?
NSD2 inh: -1.7; HDAC3 inhib: inconclusive; Casp6 inh: 1.0

Results for COc1cc(OC)c(C2CC(=O)N3CN(C)CSC3=C2C#N)cc1OC (stereo unspecified) ?
HDAC3 inhib: 30.5*; Casp6 inh: 3.0; LANA DNA inh: 0.1; N-glyco inh: 2.1; Keap1 Nrf2 FP: -5.3

Assay outcomes (PubChem)
